Drawing on PubChem BioAssay (NCI), this text covers growth for eight compounds.

Compounds without any hit were thinned out: in the full panel of roughly 83,000, 20% have a hit.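 Each cell line was grown in a 96-well plate and treated with one concentration of compound for 48 hours. Values below 10 were considered active.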 A number with no mark means an inactive call. Activity calls are given as the source filed them.

Test systems include SK-MEL-2 melanoma; EKVX NSCLC; SN12C renal; UO-31 renal; TK-10 renal; ACHN renal; CAKI-1 renal; CCRF-CEM leukemia; MOLT-4 leukemia; SR leukemia; OVCAR-8 ovarian; OVCAR-5 ovarian; OVCAR-4 ovarian; SK-OV-3 ovarian; IGROV1 ovarian; OVCAR-3 ovarian; HS 578T breast; NCI/ADR-RES ovarian; RPMI-8226 leukemia; A498 renal.
Assay in all cases: NCI-60 one-dose screen, 48 h (100 = growth as untreated, 0 = no growth, -100 = all killed)
Settings in all cases: 10 µM

Take `COc1ccc(-c2nn(-c3cccc(Cl)c3)cc2-c2cc(-c3ccccc3)nc(N)n2)cc1`: the growth in the assay on SK-MEL-2 melanoma is 83.6%; in the assay on EKVX NSCLC it was 58.2%; in the assay on SN12C renal, 35.8%; in the assay with UO-31 renal it was 60.8%; in the assay with TK-10 renal it was 86%; in the assay with ACHN renal, 71.1%. In addition, the growth in the assay on CAKI-1 renal was 29.2%; with CCRF-CEM leukemia, 41.1%; with MOLT-4 leukemia, 6.55% (active); in the assay on SR leukemia, 11.3%; in the assay on OVCAR-8 ovarian it was 67.9%; in the assay on OVCAR-5 ovarian it was 59%. For the same compound, the growth with OVCAR-4 ovarian is 56.1%; with SK-OV-3 ovarian, 98.5%; in the assay with IGROV1 ovarian, 83.7%; in the assay with OVCAR-3 ovarian, 72.2%; in the assay on HS 578T breast it was 62%; with NCI/ADR-RES ovarian, 53.3%.
For `CC(=O)C1N=NCC1c1ccccc1` (stereo not drawn), the growth was 97.3% with SK-MEL-2 melanoma; 101% in the assay on EKVX NSCLC; 88.7% in the assay with SN12C renal; 92.3% in the assay on UO-31 renal; 96.1% in the assay with TK-10 renal; 95.8% with ACHN renal. Further, the growth with CAKI-1 renal is 95.4%; with CCRF-CEM leukemia, 104%; with MOLT-4 leukemia, 96.7%; in the assay on SR leukemia it was 111%; in the assay on RPMI-8226 leukemia, 110%; with OVCAR-8 ovarian, 111%. The growth was 98.9% with OVCAR-5 ovarian; 106% in the assay on OVCAR-4 ovarian; 103% in the assay on SK-OV-3 ovarian; 110% in the assay on OVCAR-3 ovarian; 90% with HS 578T breast; 104% in the assay with NCI/ADR-RES ovarian.
For `C=C1CCC2(C#N)[C@H]3[C@H](CC[C@@H]2C)[C@@H](C)C[C@@H](CC(C)(C)NC(=O)CN2CCC2=O)[C@H]13` (stereo partly drawn), the growth was 64.4% with SK-MEL-2 melanoma; 52.6% in the assay with EKVX NSCLC; 57.1% in the assay with SN12C renal; 47.3% with UO-31 renal; 81.4% in the assay with TK-10 renal; 65.6% in the assay with ACHN renal. The growth in the assay on CAKI-1 renal was 56.4%; in the assay with A498 renal, 92.1%; in the assay on RPMI-8226 leukemia, -11.3% (active); with OVCAR-8 ovarian it was 54.8%; in the assay on OVCAR-5 ovarian, 63.5%; in the assay with OVCAR-4 ovarian, 62.4%. Moreover, the growth in the assay on SK-OV-3 ovarian was 89.7%; in the assay on IGROV1 ovarian it was 28.7%; in the assay with OVCAR-3 ovarian, 65.6%; with HS 578T breast, 74.3%; in the assay with NCI/ADR-RES ovarian, 59.2%.
In the case of `CC(C)(C)OC(=O)CN1CCc2c(sc3ncnc(N/N=C/c4ccccc4Br)c23)C1`, the growth is 87.4% in the assay on SK-MEL-2 melanoma; 44.5% with EKVX NSCLC; 73.3% in the assay with SN12C renal; 37.6% in the assay with UO-31 renal; 90.8% with TK-10 renal; 56.6% in the assay on ACHN renal. The growth was 51.3% with CAKI-1 renal; 77% in the assay on A498 renal; 11.1% in the assay with MOLT-4 leukemia; 37.6% in the assay with SR leukemia; 61.5% in the assay on OVCAR-8 ovarian; 92.3% with OVCAR-5 ovarian. Further, the growth in the assay with OVCAR-4 ovarian is 74.7%; in the assay on SK-OV-3 ovarian it was 109%; in the assay on IGROV1 ovarian, 50.6%; with OVCAR-3 ovarian, 69%; in the assay with HS 578T breast, 77%; in the assay on NCI/ADR-RES ovarian, 71.7%.
In the case of `N#CC1=CC2CN(Cc3ccccc3)C1C1C(=O)N(c3ccccc3)C(=O)C21` (stereo not drawn), the growth is 105% in the assay on SK-MEL-2 melanoma; 94.7% with EKVX NSCLC; 100% in the assay with SN12C renal; 74.7% in the assay on UO-31 renal; 96.2% in the assay with TK-10 renal; 103% in the assay with ACHN renal. Further, the growth in the assay with CAKI-1 renal is 101%; with CCRF-CEM leukemia, 97.2%; in the assay with MOLT-4 leukemia, 89.5%; in the assay with SR leukemia it was 93.4%; in the assay with OVCAR-8 ovarian, 98.2%; with OVCAR-5 ovarian, 101%. Also, the growth in the assay with OVCAR-4 ovarian was 93.2%; with SK-OV-3 ovarian it was 97%; in the assay on IGROV1 ovarian, 103%; with OVCAR-3 ovarian, 111%; in the assay on HS 578T breast, 101%; in the assay with NCI/ADR-RES ovarian, 91.6%.
For the compound `COc1ccc(-c2nn(-c3cccc(Cl)c3)cc2-c2c(C#N)c(=O)n3[nH]c(-c4ccccc4)nc3c2C#N)cc1`, the growth in the assay on SK-MEL-2 melanoma was 88.6%; in the assay on EKVX NSCLC it was 35.9%; with SN12C renal, 104%; in the assay on UO-31 renal, 82.5%; with TK-10 renal, 123%; with ACHN renal, 101%. For the same compound, the growth was 62.9% in the assay with CAKI-1 renal; 74.4% with CCRF-CEM leukemia; 61.6% in the assay with MOLT-4 leukemia; 71.2% in the assay with SR leukemia; 110% with OVCAR-8 ovarian; 106% with OVCAR-5 ovarian. The growth in the assay on OVCAR-4 ovarian is 97.3%; with SK-OV-3 ovarian, 102%; in the assay with IGROV1 ovarian it was 108%; in the assay on OVCAR-3 ovarian, 109%; with HS 578T breast, 101%; with NCI/ADR-RES ovarian, 93%.
Turning to `Cc1cc(O)ccc1C1=NN(c2ccc(S(C)(=O)=O)cc2)C(=O)CC1`, the growth with SK-MEL-2 melanoma was 68.7%; with EKVX NSCLC it was 72.2%; with SN12C renal it was 90.3%; with UO-31 renal, 48.8%; in the assay on TK-10 renal it was 105%; in the assay with ACHN renal, 79.7%. Also, the growth was 25.4% in the assay with CAKI-1 renal; 69.7% with CCRF-CEM leukemia; 52.7% with MOLT-4 leukemia; 12.3% in the assay with SR leukemia; 92.3% in the assay with OVCAR-8 ovarian; 98.1% in the assay with OVCAR-5 ovarian. The growth in the assay on OVCAR-4 ovarian was 98%; with SK-OV-3 ovarian it was 85%; in the assay on IGROV1 ovarian, 43.5%; in the assay on OVCAR-3 ovarian, 65.1%; in the assay on HS 578T breast, 86.9%; with NCI/ADR-RES ovarian it was 40.6%.
In the case of `Cc1c2cnccc2c(C)c2c1oc1ccccc12`, the growth is 112% in the assay on SK-MEL-2 melanoma; 38.3% with EKVX NSCLC; 69.1% with SN12C renal; 40.4% in the assay on UO-31 renal; 48.4% in the assay on TK-10 renal; 58.6% with ACHN renal. The growth in the assay on CAKI-1 renal was 66%; in the assay on CCRF-CEM leukemia it was 62.8%; with MOLT-4 leukemia it was 3.5% (active); with SR leukemia, 21.2%; in the assay on OVCAR-8 ovarian it was 71.1%; with OVCAR-5 ovarian, 82.4%. Further, the growth with OVCAR-4 ovarian was 98.9%; in the assay with SK-OV-3 ovarian, 71.2%; in the assay on IGROV1 ovarian it was 78.8%; with OVCAR-3 ovarian, 98.1%; in the assay on HS 578T breast, 53.7%; with NCI/ADR-RES ovarian it was 73.7%.
